Assay results taken from publication PMC7862700, “An all-to-all approach to the identification of sequence-specific readers for epigenetic DNA modifications on cytosine”.

How the values were obtained:
Assay in all cases: DAPPL (digital affinity profiling via proximity ligation, sequencing); 10 mM Tris-HCl pH 7.5, 50 mM NaCl, 1 mM DTT, 4% glycerol, room temperature, 30 min; GST-TFs on glutathione beads, 16-mer random dsDNA library, 0.1% formaldehyde crosslink after washing; high values mean tight binding
ELK1 = target: T1, ELK1 (Homo sapiens, UniProt P19419 1-428); settings: protein: recombinant; tags: N-terminal GST; dsDNA, one strand shown
T1 sequence: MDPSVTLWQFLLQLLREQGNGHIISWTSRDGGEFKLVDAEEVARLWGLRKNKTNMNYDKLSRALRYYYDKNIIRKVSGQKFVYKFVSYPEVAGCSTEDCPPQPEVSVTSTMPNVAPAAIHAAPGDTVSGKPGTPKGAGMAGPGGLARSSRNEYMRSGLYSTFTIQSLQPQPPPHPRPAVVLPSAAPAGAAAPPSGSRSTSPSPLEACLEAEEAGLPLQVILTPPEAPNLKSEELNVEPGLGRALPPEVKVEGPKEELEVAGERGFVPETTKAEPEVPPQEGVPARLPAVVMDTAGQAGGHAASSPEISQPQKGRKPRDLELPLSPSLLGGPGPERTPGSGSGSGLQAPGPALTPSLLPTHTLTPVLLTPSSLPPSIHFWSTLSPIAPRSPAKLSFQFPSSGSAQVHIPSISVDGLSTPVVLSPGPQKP
Method in brief: (§1)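 Human transcription factors carrying a GST fusion were produced in yeast, bound to glutathione beads, tagged with DNA barcodes and pooled together with a tag-only sample. Each pool was held with 200 nmole of a random double-stranded 16-mer DNA library in Tris/NaCl/DTT/glycerol buffer for 30 min at room temperature, then washed, crosslinked in 0.1% formaldehyde, proximity-ligated with BsaI/T4 ligase (1 h, 37 °C), PCR-amplified and sequenced on an Illumina NextSeq500. Binding signal is the read frequency of each hexamer for a given factor divided by its frequency in the tag-only sample.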

ELF1 = ELF1 (Homo sapiens, UniProt P32519 1-619); settings: protein: recombinant; tags: N-terminal GST; dsDNA, one strand shown
Method in brief: as §1

SPIB = SPIB (Homo sapiens, UniProt Q01892 1-262); settings: protein: recombinant; tags: N-terminal GST; dsDNA, one strand shown
Method in brief: as §1

ELK3 = target: T2, ELK3 (Homo sapiens, UniProt P41970 1-407); settings: protein: recombinant; tags: N-terminal GST; dsDNA, one strand shown
T2 sequence: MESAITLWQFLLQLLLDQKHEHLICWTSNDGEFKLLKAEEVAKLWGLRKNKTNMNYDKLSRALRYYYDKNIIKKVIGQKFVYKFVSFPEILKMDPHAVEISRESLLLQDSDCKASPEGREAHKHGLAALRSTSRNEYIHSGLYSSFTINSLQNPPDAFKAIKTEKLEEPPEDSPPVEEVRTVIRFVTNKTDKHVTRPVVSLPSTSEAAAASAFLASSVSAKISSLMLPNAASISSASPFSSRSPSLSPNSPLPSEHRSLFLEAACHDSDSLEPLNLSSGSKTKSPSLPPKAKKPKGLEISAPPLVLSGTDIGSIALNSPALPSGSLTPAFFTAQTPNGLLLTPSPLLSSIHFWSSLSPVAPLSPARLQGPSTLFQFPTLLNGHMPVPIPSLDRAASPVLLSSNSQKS
Method in brief: as §1

HSF1 = HSF1 (Homo sapiens, UniProt Q00613 1-529); settings: protein: recombinant; tags: N-terminal GST; chain copies: 3; dsDNA, one strand shown
Method in brief: as §1

SPIC = target: T3, SPIC (Homo sapiens, UniProt Q8N5J4 1-248); settings: protein: recombinant; tags: N-terminal GST; dsDNA, one strand shown
T3 sequence: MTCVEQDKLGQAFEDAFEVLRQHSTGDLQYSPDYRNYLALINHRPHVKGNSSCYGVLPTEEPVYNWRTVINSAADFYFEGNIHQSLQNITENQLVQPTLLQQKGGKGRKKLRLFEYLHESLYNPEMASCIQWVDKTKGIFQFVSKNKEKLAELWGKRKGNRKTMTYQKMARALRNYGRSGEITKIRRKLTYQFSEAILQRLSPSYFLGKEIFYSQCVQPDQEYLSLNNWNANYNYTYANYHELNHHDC
Method in brief: as §1

ELF4 = ELF4 (Homo sapiens, UniProt Q99607 1-663); settings: protein: recombinant; tags: N-terminal GST; dsDNA, one strand shown
Method in brief: as §1

ETV2 = target: T4, ETV2 (Homo sapiens, UniProt O00321 1-342); settings: protein: recombinant; tags: N-terminal GST; dsDNA, one strand shown
T4 sequence: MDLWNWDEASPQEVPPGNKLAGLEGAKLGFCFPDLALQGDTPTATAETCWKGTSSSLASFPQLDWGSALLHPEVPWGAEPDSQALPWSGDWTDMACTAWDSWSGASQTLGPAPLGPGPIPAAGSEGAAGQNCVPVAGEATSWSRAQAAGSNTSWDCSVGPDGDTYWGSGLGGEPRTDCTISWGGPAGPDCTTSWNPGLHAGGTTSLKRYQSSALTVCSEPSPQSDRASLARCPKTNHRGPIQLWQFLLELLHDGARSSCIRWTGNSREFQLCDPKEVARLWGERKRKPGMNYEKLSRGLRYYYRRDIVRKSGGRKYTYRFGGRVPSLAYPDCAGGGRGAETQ
Method in brief: as §1

ELF3 = target: T5, ELF3 (Homo sapiens, UniProt P78545 1-371); settings: protein: recombinant; tags: N-terminal GST; dsDNA, one strand shown
T5 sequence: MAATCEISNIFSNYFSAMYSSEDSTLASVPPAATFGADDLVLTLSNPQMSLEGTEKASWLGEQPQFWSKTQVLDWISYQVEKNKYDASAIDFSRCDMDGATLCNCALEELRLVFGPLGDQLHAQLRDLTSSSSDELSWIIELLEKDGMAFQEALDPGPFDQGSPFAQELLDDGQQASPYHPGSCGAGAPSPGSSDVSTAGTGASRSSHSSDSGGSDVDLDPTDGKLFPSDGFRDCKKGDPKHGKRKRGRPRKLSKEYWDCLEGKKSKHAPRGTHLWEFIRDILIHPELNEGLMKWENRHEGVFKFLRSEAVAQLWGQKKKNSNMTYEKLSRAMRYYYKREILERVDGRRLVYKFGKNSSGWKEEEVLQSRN
Method in brief: as §1

ERF = target: T6, ERF (Homo sapiens, UniProt P50548 1-548); settings: protein: recombinant; tags: N-terminal GST; dsDNA, one strand shown
T6 sequence: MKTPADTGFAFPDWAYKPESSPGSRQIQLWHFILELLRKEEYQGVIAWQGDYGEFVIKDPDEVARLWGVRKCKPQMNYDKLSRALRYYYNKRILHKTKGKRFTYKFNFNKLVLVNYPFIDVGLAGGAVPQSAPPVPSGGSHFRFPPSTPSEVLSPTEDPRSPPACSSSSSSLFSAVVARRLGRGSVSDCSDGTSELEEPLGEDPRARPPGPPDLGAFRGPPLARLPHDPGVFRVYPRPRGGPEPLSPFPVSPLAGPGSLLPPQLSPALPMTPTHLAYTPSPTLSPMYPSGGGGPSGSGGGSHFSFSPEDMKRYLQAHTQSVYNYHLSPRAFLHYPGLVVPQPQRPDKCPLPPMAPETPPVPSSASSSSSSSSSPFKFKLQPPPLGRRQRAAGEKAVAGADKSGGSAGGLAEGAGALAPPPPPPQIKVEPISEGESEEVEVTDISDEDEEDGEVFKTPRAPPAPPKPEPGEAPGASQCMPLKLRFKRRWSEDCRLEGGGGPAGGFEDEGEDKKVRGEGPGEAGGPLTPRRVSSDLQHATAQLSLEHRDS
Method in brief: as §1

ETV3L = target: T7, ETV3L (Homo sapiens, UniProt Q6ZN32 1-361); settings: protein: recombinant; tags: N-terminal GST; dsDNA, one strand shown
T7 sequence: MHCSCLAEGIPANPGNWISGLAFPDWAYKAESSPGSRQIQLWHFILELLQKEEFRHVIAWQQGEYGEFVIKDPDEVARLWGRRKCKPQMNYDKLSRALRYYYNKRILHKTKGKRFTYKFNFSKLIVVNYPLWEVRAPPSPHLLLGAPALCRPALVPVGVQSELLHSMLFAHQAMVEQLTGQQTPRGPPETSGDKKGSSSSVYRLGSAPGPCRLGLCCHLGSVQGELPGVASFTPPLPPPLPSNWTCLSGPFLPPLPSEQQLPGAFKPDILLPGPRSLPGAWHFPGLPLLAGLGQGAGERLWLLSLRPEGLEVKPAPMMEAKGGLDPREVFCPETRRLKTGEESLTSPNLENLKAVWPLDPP
Method in brief: as §1

ETS2 = target: T8, ETS2 (Homo sapiens, UniProt P15036 1-469); settings: protein: recombinant; tags: N-terminal GST; dsDNA, one strand shown
T8 sequence: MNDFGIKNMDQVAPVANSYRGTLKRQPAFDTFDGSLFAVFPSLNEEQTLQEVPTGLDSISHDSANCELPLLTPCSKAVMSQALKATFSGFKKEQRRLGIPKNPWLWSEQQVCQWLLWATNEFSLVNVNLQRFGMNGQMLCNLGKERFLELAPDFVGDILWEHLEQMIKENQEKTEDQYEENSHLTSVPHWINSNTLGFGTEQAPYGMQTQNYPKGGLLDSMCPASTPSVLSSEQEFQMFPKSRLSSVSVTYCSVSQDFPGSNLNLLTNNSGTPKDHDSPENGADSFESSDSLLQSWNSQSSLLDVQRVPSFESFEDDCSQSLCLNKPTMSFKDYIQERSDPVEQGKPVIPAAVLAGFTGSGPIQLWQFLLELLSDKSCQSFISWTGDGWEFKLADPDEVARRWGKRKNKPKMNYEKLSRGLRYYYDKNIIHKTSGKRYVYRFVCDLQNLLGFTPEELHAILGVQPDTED
Method in brief: as §1

EHF = target: T9, EHF (Homo sapiens, UniProt Q9NZC4 1-300); settings: protein: recombinant; tags: N-terminal GST; dsDNA, one strand shown
T9 sequence: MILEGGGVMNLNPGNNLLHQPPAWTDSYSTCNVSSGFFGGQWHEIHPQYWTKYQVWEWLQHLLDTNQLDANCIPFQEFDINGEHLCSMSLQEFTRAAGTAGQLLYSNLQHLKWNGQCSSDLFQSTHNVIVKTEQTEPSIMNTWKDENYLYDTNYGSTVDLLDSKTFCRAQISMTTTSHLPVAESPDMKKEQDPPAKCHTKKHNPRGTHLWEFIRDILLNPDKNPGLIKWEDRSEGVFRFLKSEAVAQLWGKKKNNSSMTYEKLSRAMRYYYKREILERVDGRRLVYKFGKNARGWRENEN
Method in brief: as §1

ELK4 = target: T10, ELK4 (Homo sapiens, UniProt P28324-2 1-405); settings: protein: recombinant; tags: N-terminal GST; dsDNA, one strand shown
T10 sequence: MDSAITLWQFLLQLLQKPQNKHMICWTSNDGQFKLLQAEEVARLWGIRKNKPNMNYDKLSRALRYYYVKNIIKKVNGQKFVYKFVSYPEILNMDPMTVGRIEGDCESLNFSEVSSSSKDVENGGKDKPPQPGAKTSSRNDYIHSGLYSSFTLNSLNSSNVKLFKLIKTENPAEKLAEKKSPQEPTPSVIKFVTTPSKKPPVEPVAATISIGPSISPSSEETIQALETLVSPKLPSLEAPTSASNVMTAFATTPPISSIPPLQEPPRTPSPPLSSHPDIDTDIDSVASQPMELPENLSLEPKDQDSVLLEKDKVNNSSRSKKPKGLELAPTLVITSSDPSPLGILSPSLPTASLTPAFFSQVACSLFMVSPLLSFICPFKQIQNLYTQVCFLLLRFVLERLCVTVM
Method in brief: as §1

CRX = CRX (Homo sapiens, UniProt O43186 1-299); settings: protein: recombinant; tags: N-terminal GST; dsDNA, one strand shown
Method in brief: as §1

HSF1, sequence (Q00613 whole entry): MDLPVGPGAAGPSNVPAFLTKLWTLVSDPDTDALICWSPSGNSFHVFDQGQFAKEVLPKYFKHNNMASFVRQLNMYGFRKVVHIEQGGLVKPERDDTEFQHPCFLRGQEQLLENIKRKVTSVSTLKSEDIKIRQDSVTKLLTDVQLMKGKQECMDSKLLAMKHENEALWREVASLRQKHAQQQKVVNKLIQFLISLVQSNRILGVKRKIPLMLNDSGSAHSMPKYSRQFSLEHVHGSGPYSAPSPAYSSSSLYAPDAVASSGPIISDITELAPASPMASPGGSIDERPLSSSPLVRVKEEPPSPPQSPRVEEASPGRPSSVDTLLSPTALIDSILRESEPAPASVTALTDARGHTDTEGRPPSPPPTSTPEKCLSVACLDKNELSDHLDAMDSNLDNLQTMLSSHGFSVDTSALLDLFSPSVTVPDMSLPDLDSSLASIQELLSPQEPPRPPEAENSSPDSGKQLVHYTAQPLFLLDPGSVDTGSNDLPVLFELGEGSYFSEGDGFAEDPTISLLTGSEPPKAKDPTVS
ELF1, sequence (P32519 whole entry): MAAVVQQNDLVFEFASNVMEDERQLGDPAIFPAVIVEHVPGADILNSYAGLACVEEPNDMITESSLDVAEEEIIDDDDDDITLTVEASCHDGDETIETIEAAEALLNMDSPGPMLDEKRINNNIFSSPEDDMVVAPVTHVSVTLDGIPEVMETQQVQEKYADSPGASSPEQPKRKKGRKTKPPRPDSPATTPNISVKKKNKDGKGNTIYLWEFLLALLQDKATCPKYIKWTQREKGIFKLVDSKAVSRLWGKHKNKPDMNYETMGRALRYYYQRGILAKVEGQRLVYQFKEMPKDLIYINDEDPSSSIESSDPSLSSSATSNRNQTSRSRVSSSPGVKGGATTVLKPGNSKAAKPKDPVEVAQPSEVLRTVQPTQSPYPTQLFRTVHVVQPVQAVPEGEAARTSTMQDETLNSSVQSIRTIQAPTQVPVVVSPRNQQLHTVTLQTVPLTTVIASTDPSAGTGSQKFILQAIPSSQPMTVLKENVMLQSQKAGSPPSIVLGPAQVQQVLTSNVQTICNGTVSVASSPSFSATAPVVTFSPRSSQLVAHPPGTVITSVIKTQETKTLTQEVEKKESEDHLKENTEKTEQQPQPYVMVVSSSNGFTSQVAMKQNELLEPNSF
CRX, sequence (O43186 whole entry): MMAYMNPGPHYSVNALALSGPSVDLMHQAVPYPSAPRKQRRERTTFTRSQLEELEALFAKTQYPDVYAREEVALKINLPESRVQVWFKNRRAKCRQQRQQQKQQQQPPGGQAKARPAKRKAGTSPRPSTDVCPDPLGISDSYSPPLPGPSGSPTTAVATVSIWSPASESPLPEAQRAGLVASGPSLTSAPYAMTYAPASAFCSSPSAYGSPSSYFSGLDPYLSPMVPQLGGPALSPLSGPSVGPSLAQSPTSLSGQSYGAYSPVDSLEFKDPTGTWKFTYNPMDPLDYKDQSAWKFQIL
SPIB, sequence (Q01892 whole entry): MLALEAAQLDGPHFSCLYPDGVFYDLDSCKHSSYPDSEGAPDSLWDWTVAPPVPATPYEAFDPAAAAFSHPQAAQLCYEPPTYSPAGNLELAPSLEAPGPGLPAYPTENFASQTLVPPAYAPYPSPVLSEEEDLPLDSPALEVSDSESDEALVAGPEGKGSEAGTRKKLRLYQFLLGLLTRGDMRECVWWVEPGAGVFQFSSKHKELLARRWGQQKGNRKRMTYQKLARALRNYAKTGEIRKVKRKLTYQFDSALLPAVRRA
ELF4, sequence (Q99607 whole entry): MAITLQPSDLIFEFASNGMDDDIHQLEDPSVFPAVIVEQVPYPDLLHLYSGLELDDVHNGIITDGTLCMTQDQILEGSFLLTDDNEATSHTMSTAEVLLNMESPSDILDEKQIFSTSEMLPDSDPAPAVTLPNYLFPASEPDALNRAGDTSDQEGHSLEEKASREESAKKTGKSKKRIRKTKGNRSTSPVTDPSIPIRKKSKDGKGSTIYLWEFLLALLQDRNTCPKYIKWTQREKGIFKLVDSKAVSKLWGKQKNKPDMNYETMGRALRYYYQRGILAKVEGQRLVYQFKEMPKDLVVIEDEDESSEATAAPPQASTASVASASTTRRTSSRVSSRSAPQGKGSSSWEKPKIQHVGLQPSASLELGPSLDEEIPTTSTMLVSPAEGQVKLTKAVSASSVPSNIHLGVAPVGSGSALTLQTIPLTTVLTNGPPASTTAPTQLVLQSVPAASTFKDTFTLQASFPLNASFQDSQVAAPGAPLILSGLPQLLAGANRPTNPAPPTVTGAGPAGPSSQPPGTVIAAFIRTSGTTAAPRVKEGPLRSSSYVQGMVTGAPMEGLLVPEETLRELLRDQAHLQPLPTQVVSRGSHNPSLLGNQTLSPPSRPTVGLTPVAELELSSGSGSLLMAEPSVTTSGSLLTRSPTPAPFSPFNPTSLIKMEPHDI

Sequence | binding signal (ELK1) | binding signal (ELF1) | binding signal (SPIB) | binding signal (ELK3) | binding signal (HSF1) | binding signal (SPIC) | binding signal (ELF4) | binding signal (ETV2) | binding signal (ELF3) | binding signal (ERF) | binding signal (ETV3L) | binding signal (ETS2) | binding signal (EHF) | binding signal (ELK4) | binding signal (CRX)
AACCGA | 1.02 fold enrichment (6-mer frequency, TF over GST control) | 1.04 fold enrichment (6-mer frequency, TF over GST control) | 1.03 fold enrichment (6-mer frequency, TF over GST control) | 1.01 fold enrichment (6-mer frequency, TF over GST control) | 1.04 fold enrichment (6-mer frequency, TF over GST control) | 1.09 fold enrichment (6-mer frequency, TF over GST control) | 1.02 fold enrichment (6-mer frequency, TF over GST control) | 1.13 fold enrichment (6-mer frequency, TF over GST control) | 1.04 fold enrichment (6-mer frequency, TF over GST control) | 1 fold enrichment (6-mer frequency, TF over GST control) | 1.07 fold enrichment (6-mer frequency, TF over GST control) | 1.03 fold enrichment (6-mer frequency, TF over GST control) | – | – | –
TCCAGC | 1.03 fold enrichment (6-mer frequency, TF over GST control) | – | – | 1.07 fold enrichment (6-mer frequency, TF over GST control) | 1.44 fold enrichment (6-mer frequency, TF over GST control) | 1.06 fold enrichment (6-mer frequency, TF over GST control) | – | – | – | – | – | – | 1.04 fold enrichment (6-mer frequency, TF over GST control) | 1.17 fold enrichment (6-mer frequency, TF over GST control) | 1.08 fold enrichment (6-mer frequency, TF over GST control)
